The whole screen tested about 5,500 compounds, of which about 2,000 (36%) were called active. Inconclusive results (about 18%) are left out. Rule as the data show it: active = normalized growth mostly below about 0.91 (no sharp cut-off); inconclusive = no clear call, values can overlap the other calls; inactive = mostly above about 0.92. The list shows a part of the results.
Assay: chemical genetic growth profiling, strain panel (AID 1159580);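 also: tested at 20 µM; growth read once vehicle control cultures reached saturation at 30 °C; 1 = growth at the plate median or of vehicle wells; lower values mean less growth of the strain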
Details: growth OD

Measured: normalized growth

CC(=O)Nc1cccc(O)c1
inactive: S. cerevisiae deletion strains, locus YJL187C, strain SWE1, active compounds read low 1.02 | S. cerevisiae deletion strains, locus YJR043C, strain POL32, active compounds read low 0.999 | S. cerevisiae deletion strains, locus YJR075W, strain HOC1, active compounds read low 1.01 | S. cerevisiae deletion strains, locus YKL009W, strain mrt4, active compounds read low 0.973 | S. cerevisiae deletion strains, locus YKL068W, active compounds read low 0.989 | S. cerevisiae deletion strains, locus YKL085W, strain MDH1 (second series), active compounds read low 1.01 | S. cerevisiae deletion strains, locus YKL085W, strain MDH1, active compounds read low 1.01 | S. cerevisiae deletion strains, locus YKL160W, strain elf1, active compounds read low 1.05 | S. cerevisiae deletion strains, locus YKL190W, strain CNB1, active compounds read low 1 | S. cerevisiae deletion strains, locus YKR001C, strain vps1, active compounds read low 0.991 | S. cerevisiae deletion strains, locus YKR026C, strain gcn3, active compounds read low 1.01 | S. cerevisiae deletion strains, locus YKR091W, strain srl3, active compounds read low 1.01 | S. cerevisiae deletion strains, locus YLL001W, strain dnm1, active compounds read low 0.995 | S. cerevisiae deletion strains, locus YLL026W, active compounds read low 1.03 | S. cerevisiae deletion strains, locus YLL041C, strain sdh2, active compounds read low 1.03 | S. cerevisiae deletion strains, locus YLR027C, strain aat2, active compounds read low 1.01 | S. cerevisiae deletion strains, locus YLR039C, strain RIC1, active compounds read low 1 | S. cerevisiae deletion strains, locus YLR058C, strain SHM2, active compounds read low 1.01 | S. cerevisiae deletion strains, locus YLR102C, strain apc9, active compounds read low 1.01 | S. cerevisiae deletion strains, locus YLR221C, strain rsa3, active compounds read low 0.972 | S. cerevisiae deletion strains, locus YLR258W, strain gsy2, active compounds read low 1.04 | S. cerevisiae deletion strains, locus YLR262C, strain YPT6 (second series), active compounds read low 1.01 | S. cerevisiae deletion strains, locus YLR262C, strain YPT6, active compounds read low 1.02 | S. cerevisiae deletion strains, locus YLR268W, strain sec22, active compounds read low 0.986 | S. cerevisiae deletion strains, locus YLR320W, strain mms22, active compounds read low 0.957 | S. cerevisiae deletion strains, locus YLR330W, strain CHS5, active compounds read low 1.01 | S. cerevisiae deletion strains, locus YLR342W, strain FKS1 (second series), active compounds read low 1 | S. cerevisiae deletion strains, locus YLR342W, strain FKS1, active compounds read low 1.04 | S. cerevisiae deletion strains, locus YLR357W, strain rsc2, active compounds read low 1.04 | S. cerevisiae deletion strains, locus YLR370C, strain arc18, active compounds read low 1.03 | S. cerevisiae deletion strains, locus YLR371W, strain rom2, active compounds read low 0.999 | S. cerevisiae deletion strains, locus YLR384C, strain iki3, active compounds read low 1.02 | S. cerevisiae deletion strains, locus YLR418C, strain cdc73, active compounds read low 0.996 | S. cerevisiae deletion strains, locus YML016C, strain PPZ1, active compounds read low 1.01 | S. cerevisiae deletion strains, locus YML032C, strain rad52, active compounds read low 0.995 | S. cerevisiae deletion strains, locus YML120C, strain ndi1, active compounds read low 0.972 | S. cerevisiae deletion strains, locus YML124C, strain tub3, active compounds read low 0.986 | S. cerevisiae deletion strains, locus YMR058W, strain fet3, active compounds read low 1.02 | S. cerevisiae deletion strains, locus YMR078C, strain ctf18, active compounds read low 0.989 | S. cerevisiae deletion strains, locus YMR125W, strain sto1, active compounds read low 1.03 | S. cerevisiae deletion strains, locus YMR129W, active compounds read low 0.998 | S. cerevisiae deletion strains, locus YMR205C, strain PFK2, active compounds read low 0.991 | S. cerevisiae deletion strains, locus YMR223W, strain ubp8, active compounds read low 1 | S. cerevisiae deletion strains, locus YMR231W, strain pep5, active compounds read low 1 | S. cerevisiae deletion strains, locus YMR263W, strain SAP30, active compounds read low 1.01 | S. cerevisiae deletion strains, locus YMR307W, strain GAS1, active compounds read low 1 | S. cerevisiae deletion strains, locus YNL067W, strain RPL9B, active compounds read low 1.01 | S. cerevisiae deletion strains, locus YNL071W, strain lat1, active compounds read low 1.01 | S. cerevisiae deletion strains, locus YNL153C, strain GIM3, active compounds read low 1.02 | S. cerevisiae deletion strains, locus YNL209W, strain ssb2, active compounds read low 1.02 | S. cerevisiae deletion strains, locus YNL233W, strain BNI4, active compounds read low 1.02 | S. cerevisiae deletion strains, locus YNL248C, strain rpa49, active compounds read low 1.07 | S. cerevisiae deletion strains, locus YNL250W, strain rad50, active compounds read low 0.995 | S. cerevisiae deletion strains, locus YNL271C, strain bni1, active compounds read low 0.993 | S. cerevisiae deletion strains, locus YNL298W, strain CLA4, active compounds read low 0.978 | S. cerevisiae deletion strains, locus YNL307C, strain MCK1, active compounds read low 1.01 | S. cerevisiae deletion strains, locus YNL322C, strain KRE1 (second series), active compounds read low 1.05 | S. cerevisiae deletion strains, locus YNL322C, strain KRE1, active compounds read low 1 | S. cerevisiae deletion strains, locus YNR049C, strain mso1, active compounds read low 1.01 | S. cerevisiae deletion strains, locus YNR052C, strain pop2, active compounds read low 1 | S. cerevisiae deletion strains, locus YOL006C, strain TOP1, active compounds read low 1.03 | S. cerevisiae deletion strains, locus YOL012C, strain htz1 0.695 | S. cerevisiae deletion strains, locus YOL147C, strain pex11, active compounds read low 0.99 | S. cerevisiae deletion strains, locus YOR001W, strain rrp6, active compounds read low 0.952 | S. cerevisiae deletion strains, locus YOR061W, strain CKA2, active compounds read low 1 | S. cerevisiae deletion strains, locus YOR069W, strain VPS5, active compounds read low 1 | S. cerevisiae deletion strains, locus YOR070C, strain gyp1, active compounds read low 1.02 | S. cerevisiae deletion strains, locus YOR080W, strain dia2, active compounds read low 1.02 | S. cerevisiae deletion strains, locus YOR083W, strain WHI5, active compounds read low 0.997 | S. cerevisiae deletion strains, locus YOR106W, strain vam3, active compounds read low 1.05 | S. cerevisiae deletion strains, locus YOR136W, strain idh2, active compounds read low 0.995 | S. cerevisiae deletion strains, locus YOR144C, strain elg1, active compounds read low 0.993 | S. cerevisiae deletion strains, locus YOR184W, strain ser1, active compounds read low 1 | S. cerevisiae deletion strains, locus YOR265W, strain rbl2, active compounds read low 1.01 | S. cerevisiae deletion strains, locus YOR270C, strain vph1, active compounds read low 1.05 | S. cerevisiae deletion strains, locus YOR290C, strain snf2, active compounds read low 1.05 | S. cerevisiae deletion strains, locus YOR316C, strain cot1, active compounds read low 0.991 | S. cerevisiae deletion strains, locus YPL051W, strain arl3, active compounds read low 1.04 | S. cerevisiae deletion strains, locus YPL055C, strain LGE1, active compounds read low 1.01 | S. cerevisiae deletion strains, locus YPL078C, strain atp4, active compounds read low 1.04 | S. cerevisiae deletion strains, locus YPL106C, strain sse1, active compounds read low 1.01 | S. cerevisiae deletion strains, locus YPL240C, strain hsp82, active compounds read low 1.01 | S. cerevisiae deletion strains, locus YPR119W, strain clb2, active compounds read low 1 | S. cerevisiae deletion strains, locus YPR141C, strain kar3, active compounds read low 0.98 | S. cerevisiae deletion strains, locus YPR163C, strain tif3, active compounds read low 0.988 | S. cerevisiae deletion strains, locus YPR167C, strain met16, active compounds read low 0.997 | S. cerevisiae deletion strains, strain wtn01, active compounds read low 0.995 | S. cerevisiae strains, strain wild type, active compounds read low 1.01
